Source: ChEMBL document CHEMBL2218924, “A broad activity screen in support of a chemogenomic map for kinase signalling research and drug discovery” (Biochem J, 2013)

Target: T1, 3-phosphoinositide-dependent protein kinase 1 (Homo sapiens) (UniProt O15530)
T1 sequence (whole entry): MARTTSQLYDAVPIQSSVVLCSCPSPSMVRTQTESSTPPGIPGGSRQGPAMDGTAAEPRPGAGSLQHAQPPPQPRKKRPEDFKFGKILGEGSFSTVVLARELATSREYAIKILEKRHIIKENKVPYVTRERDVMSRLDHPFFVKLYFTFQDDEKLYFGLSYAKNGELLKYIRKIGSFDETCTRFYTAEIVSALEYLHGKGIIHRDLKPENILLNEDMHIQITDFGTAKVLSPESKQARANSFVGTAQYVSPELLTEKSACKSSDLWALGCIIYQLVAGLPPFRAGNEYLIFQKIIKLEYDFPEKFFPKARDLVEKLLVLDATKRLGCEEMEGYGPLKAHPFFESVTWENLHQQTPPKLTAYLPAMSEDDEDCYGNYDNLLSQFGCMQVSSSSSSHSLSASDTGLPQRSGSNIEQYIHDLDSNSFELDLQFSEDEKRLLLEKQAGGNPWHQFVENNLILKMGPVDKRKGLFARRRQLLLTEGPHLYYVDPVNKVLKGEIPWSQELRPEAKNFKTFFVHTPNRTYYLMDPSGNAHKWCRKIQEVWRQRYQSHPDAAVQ
Settings: at 1 µM

Structure (SMILES)	residual activity [%]
CCCCc1c(-c2ccc(O)cc2)[nH]c2nccnc12	60
CC(C)c1nn(-c2c(Cl)cccc2Cl)c2nc(Cc3ccc(OCCO)cc3)[nH]c(=O)c12	101
O=C(Nc1nc2ccccc2n1CCN1CCOCC1)c1cccc([N+](=O)[O-])c1	104
O=C(NC(NC(=S)Nc1ccc(F)c([N+](=O)[O-])c1)C(Cl)(Cl)Cl)C(c1ccccc1)c1ccccc1 (stereo not drawn)	103
Nc1nc(Nc2ccc(S(N)(=O)=O)cc2)nn1C(=O)c1c(F)cccc1F	68
O=C1NC(=O)C(c2cn(CCCn3ccnc3)c3ccccc23)=C1Nc1ccccc1	39

Target: T1, 3-phosphoinositide-dependent protein kinase 1 (Homo sapiens)
Settings: at 10 µM

Structure (SMILES)	residual activity [%]
CCCCc1c(-c2ccc(O)cc2)[nH]c2nccnc12	31
CC(C)c1nn(-c2c(Cl)cccc2Cl)c2nc(Cc3ccc(OCCO)cc3)[nH]c(=O)c12	99
O=C(Nc1nc2ccccc2n1CCN1CCOCC1)c1cccc([N+](=O)[O-])c1	81
Nc1n[nH]c2nc3ccccc3nc12	85
O=C(NC(NC(=S)Nc1ccc(F)c([N+](=O)[O-])c1)C(Cl)(Cl)Cl)C(c1ccccc1)c1ccccc1 (stereo not drawn)	87
Nc1nc(Nc2ccc(S(N)(=O)=O)cc2)nn1C(=O)c1c(F)cccc1F	21
O=C1NC(=O)C(c2cn(CCCn3ccnc3)c3ccccc23)=C1Nc1ccccc1	8
O=C1Nc2ccccc2/C1=C\c1c(Cl)[nH]c2ccccc12	85

Target: cAMP-dependent protein kinase catalytic subunit alpha (Homo sapiens) (UniProt P17612)
Settings: at 1 µM

Structure (SMILES)	residual activity [%]
COc1ccc(CNC(=O)Nc2ncc([N+](=O)[O-])s2)cc1	109
O=S(=O)(NCCNC/C=C/c1ccc(Br)cc1)c1cccc2cnccc12	2
O=C1Cc2c([nH]c3ccc(Br)cc23)-c2ccccc2N1	89
CC(C)c1nn(-c2c(Cl)cccc2Cl)c2nc(Cc3ccc(OCCO)cc3)[nH]c(=O)c12	90
O=c1cc(N2CCNCC2)oc2c(-c3ccccc3)cccc12	72
O=c1cc(N2CCOCC2)oc2c1ccc1ccccc12	101
COc1cc2nccc(Oc3ccc(NC(=O)Nc4cc(C)on4)c(Cl)c3)c2cc1OC	108
O=C1C(Cl)=C(N2C(=O)CCC2=O)C(=O)c2ccccc21	95
O=S(=O)(c1cccc2cnccc12)N1CCCNCC1	53
CSc1nc(-c2ccc(F)cc2)c(-c2ccnc(NC(C)c3ccccc3)c2)[nH]1 (stereo not drawn)	101
CC(C)[C@H](CO)Nc1nc(Nc2cc(N)cc(Cl)c2)c2ncn(C(C)C)c2n1	93
NC(=O)c1ccc(-c2nc(-c3ccc4c(c3)OCCO4)c(-c3ccccn3)[nH]2)cc1	92
O=C1NC(=O)C(c2cn(CCCn3ccnc3)c3ccccc23)=C1Nc1ccccc1	69
Fc1ccc(-c2nc3n(c2-c2ccncc2)CCS3)cc1	94
